{"source": "PubChem BioAssay AID1851", "about": "(National Center for Advancing Translational Sciences (NCATS), 2009)", "note": "Screen size: about 16,000 compounds; about 5,100 (32%) were called active. Inconclusive results (about 25%) are left out. Calls follow the shape of the dose curve; as a rule, active = well fitted curve in the direction sought with a large enough effect; inconclusive = small, poorly fitted or top-dose-only effect, or effect the other way; inactive = no such curve, though single readings can be large or run the other way. The list shows a part of the results. % is scaled to controls: 0 for no effect and ±100 for the full control effect."}
{"target": "Cytochrome P450 3A4 (Homo sapiens) (UniProt P08684)", "sequence (P08684 whole entry, looked up)": "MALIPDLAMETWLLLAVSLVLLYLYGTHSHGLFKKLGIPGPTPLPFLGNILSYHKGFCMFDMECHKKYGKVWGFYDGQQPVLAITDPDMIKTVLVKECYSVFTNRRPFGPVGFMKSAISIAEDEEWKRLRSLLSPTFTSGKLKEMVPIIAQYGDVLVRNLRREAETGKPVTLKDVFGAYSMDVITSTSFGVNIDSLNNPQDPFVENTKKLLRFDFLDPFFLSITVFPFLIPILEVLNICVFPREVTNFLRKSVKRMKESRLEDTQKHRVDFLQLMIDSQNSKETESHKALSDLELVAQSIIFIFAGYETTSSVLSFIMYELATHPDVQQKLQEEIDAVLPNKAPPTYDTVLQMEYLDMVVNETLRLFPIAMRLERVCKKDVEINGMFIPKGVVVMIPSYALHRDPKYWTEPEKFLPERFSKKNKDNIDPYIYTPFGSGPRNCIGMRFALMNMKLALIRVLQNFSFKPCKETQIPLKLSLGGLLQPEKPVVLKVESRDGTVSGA", "assay": "Cytochrome panel assay with activity outcomes", "details": "recombinant CYP, pro-luciferin dealkylation, luminescence, p450-cyp3a4; series mostly up to 57.1 µM"}
{"smiles": "COc1ccc(CC(NC(C)=O)C(=O)NC2CCN(C(=O)Nc3ccc(Cl)cc3)CC2)cc1OC", "note": "(stereo unspecified)", "activity, negative = inhibition": "-6.41% [at 2.29 µM] (inactive)"}
{"smiles": "[N-]=[N+]=Nc1ccc(C(=O)CSC[C@@H](NC(=O)CC[C@@H](N)C(=O)O)C(=O)NCC(=O)O)cc1", "AC50": "inactive"}
{"smiles": "CCOC(=O)C1=C(C)NC(=S)NC1c1cccc(O)c1", "note": "(stereo unspecified)", "AC50": "1 µM (active)"}
{"smiles": "C[N+]1(CCC[N+]2(C)C[C@H]3[C@H](C2)[C@H]2C=C[C@@H]3CC2)CCOCC1", "note": "(stereo partly specified)", "activity, negative = inhibition": "31.7% [at 11.4 µM] (inactive)"}
{"smiles": "Cc1cccc(CNc2cc(-c3ccoc3)ncn2)c1", "AC50": "7.94 µM (active)"}
{"smiles": "Cc1nn(C)c(Cl)c1NC(=O)OCc1ccc(Cl)cc1Cl", "AC50": "14.1 µM (active)"}
{"smiles": "Cc1ccc(C)c(S(=O)(=O)NC(CC(C)C)C(=O)O)c1", "note": "(stereo unspecified)", "AC50": "inactive"}
{"smiles": "O=C1O/C(=C\\Br)CC[C@@H]1c1cccc2ccccc12", "AC50": "3.98 µM (active)"}
{"smiles": "CCCCCC1=C2CNC(C)(C(=O)OC)C=C2C(C)C1=O", "note": "(stereo unspecified)", "AC50": "12.6 µM (active)"}
{"smiles": "FC(F)(F)c1ccc(N2CCOCC2)c(Nc2nc3ccccc3n3cnnc23)c1", "AC50": "22.4 µM (active)"}
{"smiles": "COC(=O)c1ccccc1NC(=O)C(CCS(C)(=O)=O)NC(C)=O", "note": "(stereo unspecified)", "AC50": "inactive"}
{"smiles": "CSc1nnnc2ccccc12", "activity, negative = inhibition": "-8.64% [at 11.4 µM] (inactive)"}
{"smiles": "O=C1NCC2(CCN(CCc3ccccc3)CC2)O1", "AC50": "inactive"}
{"smiles": "CC1=C/C(=C(/c2ccc(O)c(C)c2)c2ccccc2C(=O)O)C=CC1=O", "AC50": "1.58 µM (active)"}
{"smiles": "CCOc1ccc(C(F)(F)F)cc1NC(C)=O", "AC50": "inactive"}
{"smiles": "COc1ccc2c(c1)c(CC(=O)N1CCOCC1)c(C)n2C(=O)c1ccc(Cl)cc1", "AC50": "5.01 µM (active)"}
{"smiles": "COc1cc(S(C)=O)ccc1-c1nc2ncccc2[nH]1", "note": "(stereo unspecified)", "AC50": "inactive"}
{"smiles": "O=C(NCC1CCCO1)c1ccc(CS(=O)(=O)Cc2ccc(F)cc2)o1", "note": "(stereo unspecified)", "AC50": "inactive"}
{"smiles": "O=C1CC[C@](CCc2nc3ccccc3[nH]2)(c2ccccc2)C(=O)N1", "activity, negative = inhibition": "-26.9% [at 11.4 µM] (inactive)"}
{"smiles": "O=C(O)c1ccccc1C(=O)NNc1ccc(F)cc1", "AC50": "11.2 µM (active)"}
{"smiles": "CN1CCC(=C2c3ccccc3C=Cc3ccccc32)CC1", "AC50": "inactive"}
{"smiles": "COc1ccc2[nH]cc(CCNc3ncncc3-c3cccc(NS(C)(=O)=O)c3)c2c1", "AC50": "0.398 µM (active)"}
{"smiles": "Cc1cc(CNC(=O)[C@@H]2C[C@H]2[C@@H](NP(=O)(c2ccccc2)c2ccccc2)c2ccccc2)nn1C", "AC50": "0.398 µM (active)"}
{"smiles": "Cc1ccccc1/C=C1\\OC(=O)c2ccccc21", "AC50": "inactive"}
{"smiles": "COc1ccc(S(=O)(=O)N2CCC(N3CCCCC3)CC2)cc1", "AC50": "inactive"}
{"smiles": "CCc1cccc(CC)c1NC(=O)CN(CC(=O)O)CC(=O)O", "activity, negative = inhibition": "-4.16% [at 25.6 µM] (inactive)"}
{"smiles": "CC1=CC(=O)CC(C)(C)[C@]1(O)/C=C\\C(C)=C\\C(=O)O", "activity, negative = inhibition": "-1.41% [at 11.4 µM] (inactive)"}
{"smiles": "COc1ccc2cc3cc(C(=O)NCCN4CCN(c5ccccc5F)CC4)oc3nc2c1", "AC50": "14.1 µM (active)"}
{"smiles": "CC(C)CC(=O)N1CCC(N2CCN(c3ccccc3)CC2)CC1", "activity, negative = inhibition": "6.02% [at 2.29 µM] (inactive)"}
{"smiles": "COC(=O)[C@@]1(Cc2ccc(F)cc2)[C@H]2c3cc(C(=O)N4CCCC4)n(CCN4CNCC4=O)c3C[C@H]2CN1C(=O)c1ccccc1", "AC50": "2 µM (active)"}
{"smiles": "COC(=O)[C@@]1(Cc2ccccc2)[C@H]2c3cc(C(=O)N4CCCC4)n(Cc4ccc(S(C)(=O)=O)cc4)c3C[C@H]2CN1C(=O)c1ccccc1", "AC50": "3.16 µM (active)"}
{"smiles": "CC(C)(Oc1ccc(CCNC(=O)c2ccc(Cl)cc2)cc1)C(=O)O", "activity, negative = inhibition": "-9.06% [at 25.6 µM] (inactive)"}
{"smiles": "C=CC1=C(C(=O)O)N2C(=O)[C@@H](NC(=O)/C(=N\\OCC(=O)O)c3csc(N)n3)[C@@H]2SC1", "activity, negative = inhibition": "-9.56% [at 25.6 µM] (inactive)"}
{"smiles": "COc1cccc2c1OC1(C)CC2/C(=C(\\C)O)C(=O)N1", "note": "(stereo unspecified)", "AC50": "inactive"}
{"smiles": "O=C(O)[C@@H](Cc1c[nH]c2ccccc12)C(=O)NO", "activity, negative = inhibition": "-15.9% [at 11.4 µM] (inactive)"}
{"smiles": "CC(Oc1ccccc1)C(=O)Nc1nc2c(s1)C(=O)CC(C)(C)C2", "note": "(stereo unspecified)", "AC50": "inactive"}
{"smiles": "CN(C)C(=O)c1ccc(-c2nccc(NCc3cccnc3)n2)cc1", "AC50": "15.8 µM (active)"}
{"smiles": "Cc1cc(C)n(-c2nc(NCC(C)O)c3c4c(sc3n2)COC(C)(C)C4)n1", "note": "(stereo unspecified)", "activity, negative = inhibition": "-17.9% [at 11.4 µM] (inactive)"}
{"smiles": "c1ccc2c(c1)c1ccccc1n2Cn1c2ccccc2c2ccccc21", "activity, negative = inhibition": "-21.4% [at 11.4 µM] (inactive)"}
{"smiles": "Cc1cc(C)c2c(N=NN(C)C)[nH]nc2n1", "AC50": "inactive"}
{"smiles": "CC1CCCC(C)N1C(=O)C1CC(c2ccc(F)cc2)=NO1", "note": "(stereo unspecified)", "AC50": "11.2 µM (active)"}
{"smiles": "COc1ccccc1Cn1nnc2c(=O)[nH]c(C3CCN(C(=O)c4ccc(C)cc4)CC3)nc21", "AC50": "1.58 µM (active)"}
{"smiles": "COc1ccc(Cn2nnnc2C(c2ccccc2Cl)N2CCC(C(N)=O)CC2)cc1", "note": "(stereo unspecified)", "AC50": "12.6 µM (active)"}
{"smiles": "CCc1nnc(NC(=O)C2Cc3ccccc3CN2S(=O)(=O)c2ccc(C)cc2)s1", "note": "(stereo unspecified)", "AC50": "6.31 µM (active)"}
{"smiles": "O=C(NCCO)c1ccc(Cl)cc1", "activity, negative = inhibition": "-18% [at 11.4 µM] (inactive)"}
{"smiles": "NS(=O)(=O)c1ccc(N=Nc2c[nH]c(=O)c(O)c2)cc1", "activity, negative = inhibition": "-19.5% [at 11.4 µM] (inactive)"}
{"smiles": "COC(=O)CCSc1cc([N+](=O)[O-])cc2c1c(C1OCCS1)nn2-c1ccccc1", "note": "(stereo unspecified)", "AC50": "14.1 µM (active)"}
{"smiles": "CCNc1ncc2nc(C)c(=O)n(Cc3cccs3)c2n1", "AC50": "15.8 µM (active)"}
{"smiles": "COc1ncc2nc(-c3cccs3)c(=O)n(C)c2n1", "AC50": "15.8 µM (active)"}
{"smiles": "O=C(Cc1ccccc1)NC(NC(=S)Nc1cc(Cl)ccc1Cl)C(Cl)(Cl)Cl", "note": "(stereo unspecified)", "AC50": "4.47 µM (active)"}
{"smiles": "O=C(CSc1ccc(Cl)cc1)Nc1ccc(N2CCN(c3ccccc3)CC2)c(F)c1", "AC50": "inactive"}
{"smiles": "CCN(CC)N=Nc1[nH]nc2nc(C)cc(C)c12", "activity, negative = inhibition": "-15.1% [at 11.4 µM] (inactive)"}
{"smiles": "Cc1cc(C(=O)NNC(=S)NC(C)c2ccccc2)c2ccccc2n1", "note": "(stereo unspecified)", "AC50": "14.1 µM (active)"}
{"smiles": "O=C(c1cc(C(F)(F)F)cc(C(F)(F)F)c1)N1CCC2(CCN(Cc3ccccc3)CC2)CC1", "AC50": "inactive"}
{"smiles": "COc1ccc(C(=O)N/N=C(\\C)Cn2nc([N+](=O)[O-])cc2C)cc1", "activity, negative = inhibition": "-3.05% [at 2.29 µM] (inactive)"}
{"smiles": "O=c1c2cnn(-c3ccccc3)c2nnn1/N=C/c1cccnc1", "AC50": "inactive"}
